Source: PubChem
Tb PFK block: T. brucei PFK enzyme inhibition. O15648. T. brucei PFK, ADP-Glo luminescence. Potency, µM (series often up to 57.5 µM), without a hit: top-dose activity, negative = inhibition, most hits filed as inhibitors. hit rate 0.17% among 330,000;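 note: 0% = uninhibited 1x PFK enzyme wells and -100% = no-enzyme wells; nearly all actives have a fitted effect of over 60% in size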
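In TEA buffer at pH 8.0 with 5 mM MgCl2, enzyme (1.25 nM) converted F6P (0.5 mM) and ATP (0.1 mM) for 45 min at room temperature. ADP product was read by luciferase luminescence.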
Tb PGK inh: inhibitors of T. brucei phosphoglycerate kinase | PGK/GAPDH coupled, Kinase-Glo luminescence, 60 min | P07378 | hit rate 0.043% among 380,000 | Potency, µM (series often up to 57.5 µM), for inactives: top-dose activity change, negative = inhibition, most hits filed as inhibitors; note: % is set by controls: 0 for no effect and ±100 for the full control effect; nearly all actives have a fitted effect of over 60% in size
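Luminescent ATP detection (Kinase-Glo Plus) follows a 60-minute room-temperature incubation, with wells lacking PGK as controls. Buffer: 100 mM TEA (pH 7.6), 5 mM MgCl2, 0.01% Tween-20. Coupling enzyme GAPDH (100 nM final) supplies unstable 1,3-BPG in-well.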
GLP1R inv ag: inverse agonists of human GLP-1 receptor; P43220; hit rate 1.6% among 410,000; Potency, µM (titrated, usually from 38.3 µM), for the others: at the highest dose activity change, negative = inhibition, hits mostly inhibitors; HEK293 GLP-1R CRE-luciferase, luminescence, 24 h; GLP-1R form is constitutively active; note: % is set by controls: 0 for no effect and ±100 for the full control effect; nearly all actives have a fitted effect of over 55% in size
Target sequence (P43220 whole entry, looked up): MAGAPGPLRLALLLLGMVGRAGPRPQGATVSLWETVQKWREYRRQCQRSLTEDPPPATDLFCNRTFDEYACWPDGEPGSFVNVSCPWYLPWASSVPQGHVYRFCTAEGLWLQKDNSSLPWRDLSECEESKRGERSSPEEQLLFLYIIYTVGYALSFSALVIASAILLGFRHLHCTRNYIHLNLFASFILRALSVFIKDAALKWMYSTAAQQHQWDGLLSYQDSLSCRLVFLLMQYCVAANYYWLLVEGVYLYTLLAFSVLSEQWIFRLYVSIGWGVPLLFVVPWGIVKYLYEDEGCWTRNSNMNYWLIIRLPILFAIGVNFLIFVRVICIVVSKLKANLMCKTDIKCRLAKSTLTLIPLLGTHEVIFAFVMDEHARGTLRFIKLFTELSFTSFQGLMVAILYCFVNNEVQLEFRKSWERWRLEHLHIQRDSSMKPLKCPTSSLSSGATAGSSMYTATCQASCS
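Inverse agonism was detected as reduced cAMP-driven luciferase luminescence after 24 h compound treatment. The cells were HEK293 clones expressing constitutively active human GLP-1R with the reporter. Reporter-only and GPR119 cell lines served as counterscreen controls.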
GLP1R ag: agonists of human GLP-1 receptor; P43220; HEK293 GLP-1R CRE-luciferase, luminescence, 4-6 h; cells express a hypersensitive GLP-1R form; Potency, µM (series often up to 45.6 µM), for inactives: at the highest dose activation, hits mostly activators; hit rate 0.007% among 380,000; AID 624172; note: % of control where 0% means no effect
GLP1R cytotox: cytotoxicity counter-screen for GLP-1 receptor inverse agonists | HEK293 cAMP-luciferase reporter cells, luminescence, 24 h | Potency, µM (doses to about 38.3 µM), for the others: at the top dose activity change, negative = inhibition, hits mostly inhibitors | hit rate 0.13% among 410,000;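 note: loss of luciferase light is scored as toxicity; % is set by controls: 0 for no effect and ±100 for the full control effect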
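Luminescence readout: signal drop marks cytotoxicity. Plated cells grew 12 h at 37 °C, 5% CO2, received 23 nL compound for 24 h, then got luciferase reagent, read after 12 min at RT.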
Pin1 inh: inhibitors of human Pin1 | Q13526 | Pin1 FP peptide displacement, HiFluor488, 10 min | Potency, µM (top dose mostly 115 µM), without a hit: at the top dose activity, negative = inhibition, usual class: inhibitors | hit rate 0.009% among 390,000 | AID 504891; active = well fitted inhibition curve with a large enough effect in the polarisation, with a control signal flat, not every such curve was filed as active; inconclusive = small, poorly fitted or top-dose-only effect, or effect the other way, or a change in a side signal; inactive = no such curve, though single readings can be large or run the other way; the % refers to the polarisation; note: % is set by controls: 0 for no effect and ±100 for the full control effect
Starred values were filed as active, the others as inactive; i = inactive; u = inconclusive; x = no result shown; [ ] = remark or other dose. A selection: hits, their analogues and other compounds. The true share with any hit is near 1.8%. Unless noted, calls come from the whole dose curve; as a rule, active = well fitted curve in the direction sought with a large enough effect; inconclusive = small, poorly fitted or top-dose-only effect, or another doubt; inactive = no such curve, though single readings can be large; an effect the other way counts as inactive or inconclusive. Potency is the fitted concentration of half-maximal effect.

SMILES	Tb PFK block	Tb PGK inh	GLP1R inv ag	GLP1R ag	GLP1R cytotox	Pin1 inh
Cc1oc2ccc(OC(=O)N(C)C)cc2c1C(=O)OC(C)C	1.0%	0.0%	-9.7%	29.8%	5.9%	-1.5%
O=C(NCCN1CCC2(CC1)C(=O)NCN2c1cccc(F)c1)c1ccc2ccccc2c1	x	x	7.94µM*	-5.2%	5.2%	x
O=C(Nc1ccc(Cl)c(Cl)c1)c1cccc(S(=O)(=O)NCc2cccnc2)c1	-17.5%	0.8%	11.2µM*	2.9%	u	u
COc1ccc(NC(=O)CN(c2ccc([N+](=O)[O-])cc2)S(=O)(=O)c2ccccc2)cc1	-4.8%	i	6.31µM*	2.7%	u	0.3%
COc1ccc(CN2CCN(C(=O)COc3ccc4ccccc4c3)CC2)c(OC)c1	-0.3%	3.8%	10µM*	-1.0%	-3.7%	-1.1%
CCC(C)NCCOc1ccc(C(C)(C)c2ccccc2)cc1 (stereo not drawn)	-24.5%	-2.1%	5.01µM*	8.7%	u	1.2%
N#Cc1ccc(NC(=O)CN2C(=O)NC3(CCCCCCC3)C2=O)cc1Cl	-6.3%	1.5%	u	18.1%	2.7%	0.6%
CN(C)C(=O)O/N=C(\N)COc1ccc(C(C)(C)C)cc1	2.2%	-4.7%	u	-8.6%	3.16µM*	4.8%
Cc1ccc(-n2nc3c(N4CCC(C(=O)NCCc5ccccc5)CC4)nnc(C)c3c2C)cc1	x	7.3%	4.6%	x	1.5%	37.5%
COc1ccccc1OC(=O)Oc1ccccc1OC	x	-5.3%	u	16.7%	-2.0%	-7.1%
O=C(Nc1ccc(F)cc1)[C@@H](c1ccccc1)N1Cc2ccccc2C1=O	x	-3.1%	u	1.2%	-17.6%	0.7%
C=C[C@]1(C)C=C2C(=O)[C@@]3(O)OC(=O)[C@@]4(CCCC(C)(C)[C@H]34)[C@@]2(O)CC1	x	x	u	-18.0%	u	x
CCOC(=O)C(O)(c1ccc(N(C)C(=O)COc2ccccc2)cc1)C(F)(F)F (stereo not drawn)	x	4.1%	-6.5%	9.2%	0.5%	2.8%
COc1ccc(-n2c(C)cc(C(=O)COc3ccc(C)nc3[N+](=O)[O-])c2C)cc1	-1.0%	-6.0%	u	0.8%	u	3.8%
CCn1c(C)c(C(=O)Nc2ccc(OC)cc2)c2cc(OC)ccc21	0.1%	x	10.2%	10.1%	-5.1%	1.1%
Cc1c(O)cccc1C(=O)N[C@@H](CSc1ccccc1)[C@H](O)CN1C[C@H]2CCCC[C@H]2C[C@H]1C(=O)NC(C)(C)C	4.8%	-10.0%	u	-1.8%	u	3.2%
CCOc1ccc(N(Cc2ccc(C(=O)O)cc2)S(=O)(=O)c2ccc(C)cc2)cc1	2.6%	-5.3%	u	-2.3%	u	2.8%
[2H]c1c([2H])c([2H])c(-c2nc(N3CCCCCC3)sc2C(=O)c2ccccc2)c([2H])c1[2H]	1.9%	5.4%	2µM*	-0.7%	15.1%	u
O=C1C=CC2C3C(=O)N(c4ccccc4)C(=O)C3C1N2Cc1ccccc1 (stereo not drawn)	x	-3.8%	u	-17.8%	10µM*	15.6%
CC(=O)c1cn(Cc2ccc(F)cc2)c2ccccc12	-9.0%	-5.9%	u	1.0%	-1.3%	-2.0%
C[C@]12CCC3C(CCC4=CC(=O)CC[C@@H]43)C1CCC2O (stereo partly drawn)	x	x	x	4.3%	x	x
c1cc2n(c1)-c1c(ccc3c1OCO3)CNC2c1ccc2c(c1)OCO2 (stereo not drawn)	-1.1%	-8.5%	8.91µM*	0.2%	-25.7%	0.4%
C[C@H](CO)N1C[C@H](C)[C@@H](CN(C)S(=O)(=O)c2cccs2)Oc2ccc(NC(=O)Nc3ccc(C(F)(F)F)cc3)cc2C1=O	2.2%	-6.8%	8.91µM*	-1.3%	u	14.8%
